# Test results reported in ChEMBL document CHEMBL4513216, “Probing the Open Global Health Chemical Diversity Library for Multistage-Active Starting Points for Next-Generation Antimalarials” (ACS Infect Dis, 2020).
# Among all 69,000 compounds or so, about 8,600 (12%) showed an effect of 50% or more. Shown is part of a subset that was picked to be rich in strong results.
# Tested on: Plasmodium berghei
# Experiment: Screen against P. berghei liver stage (PbLuc), transformed with Luciferase, at 10uM
# Type: functional, HepG2
# Conditions: tested at 10 uM
row,SMILES,INHIBITION [%]
1,Cc1nn(CC(C)C)c(N(C)C)c1CNCCS(C)(=O)=O,26.4
2,Cn1cc(N2C[C@@H]3CN(S(=O)(=O)C4CC4)C[C@@H]3C2=O)cn1,9.79
3,Cc1cccc(CN2C[C@@H]3COC[C@]3(COc3ccc(C#N)cn3)C2)n1,6.8
4,COc1ccc(COCC(O)CNC(=O)c2cc(C)no2)cc1 (stereo not drawn),5.03
5,Cc1ccc2c(c1)C1(CC(=O)Nc3[nH]ncc31)C(=O)N2C (stereo not drawn),21.5
6,c1cncc(N2CCCn3nnc(CN4CCCCC4)c3C2)c1,70.3
7,O=C(CC1CC1)NCc1cn2c(n1)CN(CC1CC1)CC2,9.67
8,COc1cc(C)c(C2CC(=O)Nc3cc(NS(C)(=O)=O)ccc32)cc1C (stereo not drawn),-5.22
9,Cc1cc(F)ccc1S(=O)(=O)N1C[C@@H](C)[C@@](C)(O)C1,52.5
10,CCS(=O)(=O)Nc1ccc2c(c1)C1(CCOCC1)CN2C,46.6
11,CCNc1cc2c(nn1)CCN(C(=O)CCc1c(C)noc1C)C2,1.78
12,Cc1noc(CNC(=O)N2CCN(c3nc(C)c(C)s3)CC2)n1,10.5
13,Cn1cc(C(=O)N2CCCC(Cc3cccc4ncccc34)C2)cn1 (stereo not drawn),85.7
14,COCCn1cncc1-c1nc2c([nH]1)CC(C)(C)CNC2=O,-27.6
15,CCCOCC(=O)NS(=O)(=O)c1ccc2c(c1)OCCO2,18.2
16,CC(C)CN(CC(=O)O)C(=O)c1ccc(F)cc1,17.7
17,N#Cc1cccc(CN2CC3(CCCCN3c3cccnc3)CC2=O)c1 (stereo not drawn),57.1
18,COCC(=O)N1C[C@H]2CN(Cc3cccc(F)c3)C(=O)[C@H]2C1,50.9
19,COc1ccc2c(c1)C1(CCNCC1)CC2NC1CC1 (stereo not drawn),94.6
20,Cn1nccc1-c1nnn2c1COCC(CNCC1CC1)C2 (stereo not drawn),45.7
21,Cc1c(Cl)cccc1NC(=O)c1nc[nH]n1,-1.16
22,Cc1occc1C(=O)N1CCC2(CCN(Cc3ccccn3)C2=O)C1 (stereo not drawn),65.7
23,CN1CCN(C[C@@H]2OC[C@H]3CN(CCc4ccccc4)CC[C@H]32)CC1,-40
24,Cn1nccc1CN1CCOC(c2ccc(-c3cncnc3)cn2)C1 (stereo not drawn),23.8
25,Cn1ccc(C(=O)N2CCC(Cc3cccc4ncccc34)C2)n1 (stereo not drawn),23.4
26,CC(NC(=O)C1=NN(C)C(=O)CC1)c1ccccc1Cl (stereo not drawn),35.4
27,CC(=O)N1CCO[C@@H]2CN(Cc3cccc(Cl)c3)C[C@@H]2C1,39.4

row,SMILES,INHIBITION [%]
1,Cn1cc(Br)c(=O)c(NS(=O)(=O)c2ccc3c(c2)CCC3)c1,28.3
2,Cc1c(C(=O)N2CCCC(n3cncn3)C2)cnn1C (stereo not drawn),1.75
3,c1cncc(-c2ccc3c(c2)CCC32CCN(Cc3ccco3)CC2)c1,26.5
4,COc1ccc(CNC(=O)CCc2nnc3ccccn3c2=O)cc1,25.3
5,Fc1cccc(-c2nnn3c2COC(CNCc2cccs2)C3)c1 (stereo not drawn),1.9
6,CCCS(=O)(=O)N1CC[C@H]2OCC[C@@]2(c2nnc(C)o2)C1,55.5
7,COc1ccc2c(=O)n(CC3CC3)ccc2c1OC,6.28
8,c1cncc(-c2noc(CN3CCn4c(nnc4C4CC4)C3)n2)c1,15.66
9,COc1cccc(CN2CCCC3(CCN(C(=O)N4CCCC4)C3)C2)c1 (stereo not drawn),8.74
10,c1cc(CN2CCC(n3cc(CN4CCCC4)nn3)CC2)cs1,42.1
11,CC(Cn1ccnc1)NC(=O)N1CCN(Cc2cccnc2)CC1 (stereo not drawn),31.8
12,CCOC(=O)CNC(=O)N1CCC(OC)c2ccccc2N(C)C(=O)C1 (stereo not drawn),29.8
13,Cn1ncc(NC(=O)Cn2ccc(-c3cccc(F)c3)n2)n1,7.39
14,CCN(CC)c1nc(O)cc(C(C)n2ncc3ccccc3c2=O)n1 (stereo not drawn),0.45
15,COc1cccc(-c2cc(C(=O)N3N=C(C)CC3(O)C(F)(F)F)[nH]n2)c1 (stereo not drawn),38.3
16,COc1cc(C)c(S(=O)(=O)NCc2cccnc2N(C)C)c(C)c1,61.7
17,CS(=O)(=O)c1cc(Cl)cnc1C1CCN(C(=O)C2CCCO2)CC1 (stereo not drawn),12.75
18,CN(C)S(=O)(=O)N1CCCC(c2cccc(Cc3ccccc3)n2)C1 (stereo not drawn),84
19,CCOc1ccccc1-n1c(C2CCC2)n[nH]c1=O,-27.5
20,O=C(NCCOc1ccccc1)Nc1cc(C(F)(F)F)c[nH]c1=O,9.895
21,CCc1ccc(C(=O)N2CCC(c3nncn3CC)CC2)o1,28.1
22,O=C(O)c1cc(S(=O)(=O)Nc2ccccc2)cc2c1OCCO2,31.8
23,O=C(C1CCCC1)N1CC2(CCCN(C3COC3)C2)Cc2ccccc21 (stereo not drawn),-0.621
24,Cc1nc(C)c(C(=O)N2CCc3nnc(C4CCCCN4C)n3CC2)s1 (stereo not drawn),-12.4
25,Cc1ccc(N2CCCC(N(C)Cc3nc(C)c(C)o3)C2)nn1 (stereo not drawn),40.9
26,CCn1cc(CN2CCC(N3CCC(O)CC3)CC2)cc1C#N,64.9
